Measured values taken from publication PMC12136788.
Changes are numbered by the printed parent chain. In all, about 5,800 sequences were measured (“enrichment r”: median about 0.54, highest 2% from about 16 on). Shown is part of a subset that was picked to be rich in the highest values.

B1: ENSG00000069329:stop:overlap|stop_codon|ENSG00000069329|stop_codon|NA|stop_codon (ssRNA)
RNA: GGGAGUUCUACAGUCCGACGAUCUGGAGAAGGGGCCCCACAGACCGUUCGGGAUUAAGACCAGCCCGAUUUGGCCUGCGGGAUAGGGGACAGCAGGAGGAAGGCCGCGGGCAGGCUGAUCCGGGCCGGGGUGGGCGGCGGCUCCAACAGAGGAUUGAGCAUCA
B2: chr16:58599380:58599482:-|5pUTR|ENSG00000125107|unk|total|mutant (ssRNA)
RNA: GGGAGUUCUACAGUCCGACGAUCCAGAACAGAGUAAGACCCCUGGUAAAGAAGAACUGAAGAUAUUAUACAGAUACCAGAUACCGCCUAAUUACAAAGAAAGCAUUAACCUGCCUCUGAGGUGACUAAAGGGGAAUAAUGGUGCAACAGAGGAUUGAGCAUCA
B3: chr11:113276125:113276317:+|3pUTR|ENSG00000149294|msi1|FALSE|unique (ssRNA)
RNA: GGGAGUUCUACAGUCCGACGAUCGUCCGUGUAAAAUAGCUGCCUUUUAUUUUUUAAGGUAACAAAUACCACCUAGAGGUAGGUAGGAUCAUCCCACGCUUGCUUUAGCACAGGACAACUUUACAAAACAUGAUUGUUUACAGCCAACAGAGGAUUGAGCAUCA
B4: chr14:53038166:53038268:-|3pUTR|ENSG00000100523|unk|total|mutant (ssRNA)
RNA: GGGAGUUCUACAGUCCGACGAUCGAGCUUUUGGCAGAGUCUUCGGGGUUUUCCCGGUAUAAAAUCAUAUCAGCGAAGAGAGCCCGUUUGAUUUCUUUUCCCAGUUGGAUGCCUUUUAUUUAUUUCUCUUGCCUGAUUGCUCUACAACAGAGGAUUGAGCAUCA
B5: chr2:39051162:39051270:-|CDS|ENSG00000115904|unk|total|mutant (ssRNA)
RNA: GGGAGUUCUACAGUCCGACGAUCAAAUAUAUUCCGUCGCACCGCCGAUAUACAUGAACUCCGUGUAAAGUUACUGGGCCAUACCGAAGAUACAGCCGAAAUGACAGAUGAAGGCAGUCCCCAUCCACCCGCCGGAAGCUGCUUCAACAGAGGAUUGAGCAUCA
B6: chr9:96818597:96818698:-|CDS|ENSG00000196597|unk|FALSE|unique (ssRNA)
RNA: GGGAGUUCUACAGUCCGACGAUCGGAGAAACCAUUCGAAUGUCAUGAAUGUGGGAAAUCUUUUAACUAUAAGUCAAUCCUCAUAGUGCAUCAGAGAACUCACACAGGGGAGAAACCUUUUGAAUGUAAUGAAUGCGGGAAAUCCAACAGAGGAUUGAGCAUCA
B7: chr10:128104542:128104643:-|CDS|ENSG00000148773|msi1|total|mutant (ssRNA)
RNA: GGGAGUUCUACAGUCCGACGAUCAAGUGAUGAGAAAAAUAUCAACACAUUUGUGGAAACUCCAGUGCAGAAACUGGACCUGCCCGGAAAUUUACCUGGCAGCAAGAGACAGCCACAGACUCCUAAGGAAAAGGCUGAGGCUCUCAACAGAGGAUUGAGCAUCA
B8: chr4:138167974:138168075:-|3pUTR|ENSG00000151012|msi1|total|mutant (ssRNA)
RNA: GGGAGUUCUACAGUCCGACGAUCCACAAAAUCUGCAUUGUCCAUGUGAGUAAAGUAAAAUAAUUCCUGUUAUUUUUUUCUGUCCGAAAUAAGUAUGGAGGAUAUGUUUUUAAAAAUUUAUGAGUUAAUUGAAAUAUCCAUAUACAACAGAGGAUUGAGCAUCA
B9: chr5:38481646:38481747:-|CDS|ENSG00000113594|unk|total|mutant (ssRNA)
RNA: GGGAGUUCUACAGUCCGACGAUCCAGACCUCAGGCCAAUGUAAAUACAUGGAAUUCCGUGUCUCCAGACUCUCCCCGAUCCACCGACAGCAACAGUGAGAUUGUCUCAUUUGGAAGUCCAUGCUCCAUUAAUUCCCGACAAUUCAACAGAGGAUUGAGCAUCA
B10: chr13:69700593:69701701:-|three_prime_utr|ENSG00000150361|control|control|control (ssRNA)
RNA: GGGAGUUCUACAGUCCGACGAUCUUGAAUGGCAAGAAUGAGAACUUCCAGAGAUGAAAACUCUUCAAGAACAAGGAUCUCUGUAGCGUUACCUACUGAUGUUGAAAGAGUUAGUAGAUCAAACAGAAUAGUAGGAAACAAGAACAACAGAGGAUUGAGCAUCA
B11: ENSG00000198589:be:win_251|CDS|ENSG00000198589|bound_else_gene|NA|bound_elsewhere_windowed (ssRNA)
RNA: GGGAGUUCUACAGUCCGACGAUCUCAUUAUCCAAGAAGGUGAGAGUAUUAACUGCAUGGUGGACCUACUGGAAAAAUGUGACAUUACGUGCCAAGCAGAAGUCUGGAGCAUGUUUACAGCCAUUCUGAAGAAAAGCAUACGGACAACAGAGGAUUGAGCAUCA
B12: chr11:27368498:27368690:-|CDS|ENSG00000205213|msi1|FALSE|unique (ssRNA)
RNA: GGGAGUUCUACAGUCCGACGAUCACCCCUUUGUUUGCCAUUUCCUACAGGUGAAACGCCAUCAUUAGGAUUCACUGUAACGUUAGUGCUAUUAAACUCACUAGCAUUUUUAUUAAUGGCCGUUAUCUACACUAAACUAUACUGCAACAGAGGAUUGAGCAUCA
B13: chr7:123692404:123692516:-|CDS|ENSG00000106299|unk|FALSE|unique (ssRNA)
RNA: GGGAGUUCUACAGUCCGACGAUCCCUGCCUUCUGAUGGGGACCAUCAGGUUCCAACUACUGCAGGAAACAAAGCAGCUCUUUUAGAUCAAAUUAGAGAGGGUGCUCAGCUAAAAAAAGUGGAGCAGAACAGUCGGCCAGUGUCCAACAGAGGAUUGAGCAUCA
B14: chr5:139396562:139396955:-|CDS|ENSG00000170469|control|control|control (ssRNA)
RNA: GGGAGUUCUACAGUCCGACGAUCAGGGGUCCACAAGGUGGGGGCUUGUAGCCUAGGGGAGGAGCUGGGUCUUUGUUGUCUGGUAGGCACCACCGCUUCCUUUGGGUAUUUAAUCCCUUCCUAUAUAAACAGCCCUGGUUACCCCAACAGAGGAUUGAGCAUCA
B15: chr10:92030311:92030412:+|3pUTR|ENSG00000095564|unk|FALSE|unique (ssRNA)
RNA: GGGAGUUCUACAGUCCGACGAUCAUAUAAGAUUGAAACUGUAAAAUAUAUGCAACUGUGUGUUAUUUGUAGGAAAUGGUCACUAGAAAGAGCAAAAGAUUAUUCAGGUAUACAGGUUUUUUUUCAUUGUUUAGGAUUUUAACUCAACAGAGGAUUGAGCAUCA
B16: ENSG00000070961:be:win_6101|3pUTR|ENSG00000070961|bound_else_gene|NA|bound_elsewhere_windowed (ssRNA)
RNA: GGGAGUUCUACAGUCCGACGAUCUAAAGAUCUUGGAUCCCAUUAUAUAGUAUGUAUAGCUGAAAUCUGUAAUUCAAUCACUUUUUCUCUUUUAUCCUCUAACCAAAAAAUUGUUUAAUUUUGCAUCCCAAAUGUUUUUAAUCUCAACAGAGGAUUGAGCAUCA
B17: ENSG00000070961:be:win_6151|3pUTR|ENSG00000070961|bound_else_gene|NA|bound_elsewhere_windowed (ssRNA)
RNA: GGGAGUUCUACAGUCCGACGAUCCAAUCACUUUUUCUCUUUUAUCCUCUAACCAAAAAAUUGUUUAAUUUUGCAUCCCAAAUGUUUUUAAUCUUUGUAUAUUUUUUAAAAAUCCUUUUCUCCUCAUCAUUGCCUUUUUUGUGGCAACAGAGGAUUGAGCAUCA
B18: chr1:113764432:113764533:-|3pUTR|ENSG00000081019|msi1|FALSE|bound_elsewhere (ssRNA)
RNA: GGGAGUUCUACAGUCCGACGAUCAAAAUAUUCUGAAAUAGGUUAAAUCUUAUAUAAAUAUUACUUUGUGCAAUAUUGUUGUGUAGUUAAAUGCAUAUUAGCAAAGUAUAGAGGUCACUGUGUAAACCGAUAGAAAAGUAACCACAACAGAGGAUUGAGCAUCA
B19: chr6:75256125:75256201:-|CDS_3pUTR|ENSG00000112697|msi1_unk|total|mutant (ssRNA)
RNA: GGGAGUUCUACAGUCCGACGAUCUUUGGGGAUUGCUUACAUCGCUGUUGGAUCCAUCUCCUUCCUUCUGGGAGUUGUACUGCCCGUAAUUAAUCAUAAAUACCGAAACAGCCGUAAUACAGCUGACAUUACCAUUUAAUUUUACAACAGAGGAUUGAGCAUCA
B20: chr8:94436494:94436868:-|CDS|ENSG00000265817|control|control|control (ssRNA)
RNA: GGGAGUUCUACAGUCCGACGAUCAAUAGUAGAAAAGAAUAGAUGUUGGGAUAUCAUAGCAGUUAACUAUAAUGCAAUUGGAGUAGACCGCCCUCCUCGAACAGCACAGGGCCUACGCACCCUUUAUAAAAGGCUCAAAGAAUACAACAGAGGAUUGAGCAUCA
B21: chr1:113764432:113764533:-|3pUTR|ENSG00000081019|msi1|total|mutant (ssRNA)
RNA: B18 RNA with U38C, A39C, U83C, A84C, U98C, A99C, U108C, A109C, U130C, A131C
B22: chr1:229632307:229632408:+|CDS|ENSG00000135763|unk|total|mutant (ssRNA)
RNA: GGGAGUUCUACAGUCCGACGAUCAUUUUAUAAGAAAAAGCUUGAACUGAAGGAAGAUAUUGUUGAAAGGCUUUGGAUCUAUACCGAUAACAUUUUACACCGCAGAAAAUUGCAGAAUCUCCUCAAGAAUGGAAAGACCAUUAACAACAGAGGAUUGAGCAUCA
B23: chr6:75256125:75256201:-|CDS_3pUTR|ENSG00000112697|msi1_unk|FALSE|overlapping (ssRNA)
RNA: B19 RNA with C83U, C84A, C102U, C103A, C111U, C112A
B24: chr11:101473508:101473773:-|CDS|ENSG00000137672|control|control|control (ssRNA)
RNA: GGGAGUUCUACAGUCCGACGAUCUCCUCAAAUAAUAUCUGAAGGUCUUUAUGCAAUUGCUGUAGUUUUAAGUUUCUCUAGGAUAGCUUAUAUUUUACCAGCAAAUGAAAGCUUUGGACCUCUGCAGAUAUCACUUGGAAGAACCAACAGAGGAUUGAGCAUCA
B25: chr10:113908677:113908778:+|3pUTR|ENSG00000196865|unk|total|mutant (ssRNA)
RNA: GGGAGUUCUACAGUCCGACGAUCAGCUAUGCUCCUUACUUACUUCUUUUAUUAUAAACAAAUUCCUUUGCUUUGGCUGAUACCCGCUGAGUCAUUGAUCAUCAUUGGUACCAUGAUAUUGUAAUCUAUGCUGCUAUUUGGCACCAACAGAGGAUUGAGCAUCA
B26: chr5:113019263:113019364:+|3pUTR|ENSG00000172795|msi1|FALSE|unique (ssRNA)
RNA: GGGAGUUCUACAGUCCGACGAUCCUCAACUGUGAAUGAAAUUUAGAAAGAUAAUUCUUCAGCAGUUGGUUGAUUAGAUGGGUUAGUGCUUUUGGAAUAUAUAACAGUAGACUUGUAUUCUUUAUGCACUAUACAUAUGAUACGCAACAGAGGAUUGAGCAUCA

molecular target: MSI1 full-length (mouse, UniProt Q61474 1-362); assay: nsRBNS (natural sequence RNA bind-n-seq); RBNS binding buffer (assumed for nsRBNS): 25 mM Tris pH 7.5, 150 mM KCl, 3 mM MgCl2, 0.01% Triton X-100, 500 ug/ml BSA, 20 U/ml SUPERase-In, 4 C; UNK is unkempt and MSI1 is Musashi-1; names of the RNAs are library labels; protein concentration not given here; high values mean tight binding
Sequence (Q61474 whole entry): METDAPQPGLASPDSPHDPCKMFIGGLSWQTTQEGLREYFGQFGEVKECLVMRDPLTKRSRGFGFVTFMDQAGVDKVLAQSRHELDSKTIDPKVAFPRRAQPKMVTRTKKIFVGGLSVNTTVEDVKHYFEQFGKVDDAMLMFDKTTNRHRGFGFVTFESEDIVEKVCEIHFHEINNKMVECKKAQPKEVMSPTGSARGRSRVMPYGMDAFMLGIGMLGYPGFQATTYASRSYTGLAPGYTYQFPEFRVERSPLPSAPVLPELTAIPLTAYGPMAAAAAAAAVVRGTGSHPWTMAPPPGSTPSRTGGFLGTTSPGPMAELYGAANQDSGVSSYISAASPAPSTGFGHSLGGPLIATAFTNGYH

Question: For B1, which binding signal is on record?
Answer: 0.367 enrichment R

Question: With B2 as the binder, how does the binding signal read?
Answer: 0.791 enrichment R

Question: How did the binding signal turn out when B3 was run?
Answer: 0.716 enrichment R

Question: Which binding signal does the source give for B4 here?
Answer: 0.36 enrichment R

Question: B5 was tested. Which binding signal did it give?
Answer: 0.566 enrichment R

Question: For B6, which binding signal is on record?
Answer: 0.426 enrichment R

Question: Which binding signal does the source give for B7 here?
Answer: 0.365 enrichment R

Question: Which binding signal does the source give for B8 here?
Answer: 0.651 enrichment R

Question: For B9, which binding signal is on record?
Answer: 0.459 enrichment R

Question: With B10 as the binder, how does the binding signal read?
Answer: 4.13 enrichment R

Question: For B11, which binding signal is on record?
Answer: 0.303 enrichment R

Question: B12 was tested. Which binding signal did it give?
Answer: 1.09 enrichment R

Question: Which binding signal does the source give for B13 here?
Answer: 0.703 enrichment R

Question: Which binding signal does the source give for B14 here?
Answer: 1.74 enrichment R

Question: For B15, which binding signal is on record?
Answer: 6.54 enrichment R

Question: How did the binding signal turn out when B16 was run?
Answer: 30 enrichment R

Question: With B17 as the binder, how does the binding signal read?
Answer: 3.25 enrichment R

Question: For B18, which binding signal is on record?
Answer: 51.3 enrichment R

Question: With B19 as the binder, how does the binding signal read?
Answer: 0.387 enrichment R

Question: B20 was tested. Which binding signal did it give?
Answer: 28.2 enrichment R

Question: With B21 as the binder, how does the binding signal read?
Answer: 0.583 enrichment R

Question: With B22 as the binder, how does the binding signal read?
Answer: 0.623 enrichment R

Question: Which binding signal does the source give for B23 here?
Answer: 18.4 enrichment R

Question: B24 was tested. Which binding signal did it give?
Answer: 1.39 enrichment R

Question: Which binding signal does the source give for B25 here?
Answer: 3.24 enrichment R

Question: How did the binding signal turn out when B26 was run?
Answer: 1.92 enrichment R
